# TTR transcr act = increases transthyretin transcription; SH-SY5Y TTR promoter Gaussia luciferase, luminescence; 100% = recombinant luciferase protein wells; activation, % at 16.7 µM; actives 1.3% (n = 92,000); AID 1117267;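 active means activation above the mean of all tested compounds plus 3 SD, cut at about 9.5% in these data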;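 further: cells exposed to compounds for one day before reading; 0% = median of all test compound wells on the plate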
# HuH7 TTR inh = decreases TTR transcription in HuH7 cells in activator counter-screen | shares compounds with TTR transcr act | HuH7 TTR promoter-Gaussia luciferase reporter, luminescence | inhibition, % at 16.7 µM | actives 4% (n = 1,100);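 active means average inhibition above the solvent-only control wells' mean plus 3 SD, cut at about 15% in these data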;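 further: 0% = cells with DMSO only and 100% = cells with inhibitor control FD; inhibitors lower well luminescence so higher value means more inhibition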
# TTR up confirm = confirmation of human transthyretin transcription activators; activation, % at 16.7 µM; shares compounds with TTR transcr act; SHSY5Y TTR promoter Gaussia luciferase, luminescence; 100% = purified Lucia enzyme wells, no cells; AID 1117280; 1,100 tested, under 10 active;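 active means mean activation above a set limit taken from the earlier primary screen, cut at about 11% in these data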;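 further: 0% = DMSO-treated cells and 100% = recombinant Lucia luciferase without cells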
# An asterisk follows results filed as active. The full list was thinned out, with hits kept by preference.
SMILES,TTR transcr act,others
O=c1ccc(=O)n(-c2ccccc2)[nH]1,1,
CN1OC[C@@H]2CN(C(=O)C(C)(C)C)[C@H](c3ccc(-c4cccnc4)cc3)C[C@@H]21,1,
CCOc1ccc(CC(=O)C2=C(N3CCOCC3)CC(C)(C)CC2=O)cc1OCC,0,
CN(CC(=O)Nc1ccccc1Br)C(=O)CNC(=O)c1cccs1,3,
Cc1ccc(C)c(SCC(=O)NCc2ccco2)c1,0,
COc1ccc(S(=O)(=O)n2c(N)nc3ccccc32)cc1,-1,
O=C(COC(=O)c1ccccc1O)Nc1ccc(S(=O)(=O)N2CCCCC2)cc1,-4,
O=C(NCCc1ccccc1)OCc1cn(Cc2cc(F)cc(F)c2)nn1,-1,
CC(=O)Nc1ccc(C)c(NS(=O)(=O)c2cccc(C(F)(F)F)c2)c1,-1,
Cc1nn2c(N3CCN(C(=O)c4ccco4)CC3)cc(C(C)(C)C)nc2c1-c1ccccc1,10*,
O=C(NCc1ccco1)c1cc(-c2ccccc2)nn1CC1CC(c2cccnc2)=NO1 (stereo not given),10*,HuH7 TTR inh=-10;TTR up confirm=0
CCCOc1cccc(C2/C(=C(/O)c3ccc(OC)cc3)C(=O)C(=O)N2CCN(C)C)c1 (stereo not given),4,
CC1(C(=O)NS(=O)(=O)c2cccc(OC(F)F)c2)CCN1C(=O)c1ccco1 (stereo not given),4,
CCOC(=O)[C@H]1[C@H]2COc3ccc(Cl)cc3[C@@H]2N2C(=O)c3ccc(C)cc3NC(=O)[C@@]12C,13*,HuH7 TTR inh=-10;TTR up confirm=-1
CC(C)Cn1c(SC(C)C(=O)Nc2ccc(N3CCOCC3)cc2)nc2ccccc21 (stereo not given),-2,
COc1cc(Cl)c(CN2CCC(CCC(=O)NC3CC3)CC2)cc1OC,1,
CNC(C)C(=O)NC(C(=O)N1CCCC1C(=O)Nc1cccc2ncccc12)C(C)C (stereo not given),-1,
COc1ccc(C2/C(=C(/O)c3ccc(F)cc3)C(=O)C(=O)N2CCCN(C)C)cc1 (stereo not given),12*,HuH7 TTR inh=-11;TTR up confirm=1
O=C(NCc1ccccc1Br)c1ccco1,4,
CCNC(=O)Nc1ccc2c(c1)C(=O)N(C)[C@H]1CC[C@@H](CC(=O)NCCN3CCCC3)O[C@@H]1CO2,2,
O=C(CCCCC(=O)OCC1COCO1)OCC1COCO1 (stereo not given),10*,HuH7 TTR inh=-2;TTR up confirm=0
C[C@H](CO)N1C[C@H](C)[C@@H](CN(C)C(=O)c2ccccn2)Oc2cc(Br)ccc2S1(=O)=O,1,
CN(C)CCCNC(=O)c1cc(C(=O)C2CCCCC2)c[nH]1,0,
CCOC(=O)Cc1csc(SCC(=O)Nc2cc(Cl)ccc2Oc2ccccc2)n1,9.7*,HuH7 TTR inh=1;TTR up confirm=-1
CCOc1ccccc1NC(=O)CCCCCN1C(=O)[C@@H]2Cc3ccccc3CN2C1=O,0,
SMILES,TTR transcr act,others
COc1ccc(CNc2ncnc3cc(OC)c(OC)cc23)cc1,10*,HuH7 TTR inh=-18;TTR up confirm=1
COc1ccc(-n2c(SCC(=O)Nc3cccc(S(N)(=O)=O)c3)nc3ccccc3c2=O)cc1OC,0,
Cc1ccc(Cn2cc(COC(=O)NCC(C)C)nn2)cc1,0,
O=C(NCCOc1ccccc1F)C1CC(=O)N(Cc2ccccc2)C1 (stereo not given),2,
CCN1CCCCC(NC(=O)c2ccc(Cl)cc2Cl)C1=O (stereo not given),-1,
O=C1c2cccn2CC2Cc3ccccc3N12 (stereo not given),-1,
Cc1cc(C(F)F)n2nc(C(=O)O)nc2n1,0,
Cc1cc(Cl)cc(C)c1OCCNCc1ccccc1,-2,
Clc1ccc(CNc2ccc3nnc(-c4ccccc4)n3n2)cc1,4,
CCN=C1S/C(=C/c2cc(C)n(-c3ccc(Cl)cc3F)c2C)C(=O)N1CC,-2,
COC(=O)C(CCSC)NC(=O)C(NC(=O)C1CCC(C)CC1)C(C)C (stereo not given),-2,
Cc1nc(C(=O)NNC(=O)Nc2ccc(Cl)cc2)cs1,4,
O=C(c1ccccc1)C1CCN(c2ncnc3sccc23)CC1,-4,
O=S1(=O)c2c(cccc2N2CCC[C@@H]2CO)O[C@@H]2CCN1C2,0,
COc1ccc(/C=C/C(=O)Nc2ccc(OC)cc2[N+](=O)[O-])cc1,13*,HuH7 TTR inh=0;TTR up confirm=2
Cn1c(=O)cc(SCC(=O)NCc2ccco2)c2ccccc21,11*,
C[C@H]1CCCN1c1cccc2c1S(=O)(=O)N1CC[C@@H](C1)O2,1,
COc1ccc(/C(C)=N/NC(=O)Cc2ccc(Cl)cc2)cc1,-1,
CCn1c(C)nc2cc(S(=O)(=O)N3CCCC3)ccc21,0,
O=C(CC[C@H]1O[C@@H](n2cnc3c(NC(=O)c4ccccc4)ncnc32)[C@H](O)[C@@H]1O)NCC1CCCCC1,5,
Cc1ccc(CCNC(=O)CN(C)S(=O)(=O)c2ccc3c(c2)c(=O)n(C)c(=O)n3C)cc1,0,
Cn1nc(C(=O)N2CCc3ccccc32)c2ccccc2c1=O,-1,
COc1ccccc1N1CCN(C(=O)C(CC(C)C)NC(=O)C2CCCCC2)CC1 (stereo not given),21*,HuH7 TTR inh=-10;TTR up confirm=0
COC(=O)c1cc(-c2cccc3ccccc23)c(=O)n2c1CCC2,-1,
CCN(C[C@H]1N[C@@](Cc2ccccc2)(C(=O)OC)[C@H]2C(=O)N(Cc3ccccc3)C(=O)[C@@H]12)C(=O)COC,0,
SMILES,TTR transcr act,others
COCC(=O)N[C@H]1C[C@@H]2O[C@@H](CO)CC[C@@H]2O[C@@H]1CCc1ccc(-c2ccccc2)cc1,6,
O=S1(=O)[C@H]2C[C@@H]3C=C[C@@]2(CN1Cc1ccc(Cl)cc1)O3,17*,HuH7 TTR inh=-12;TTR up confirm=0
CC(=O)c1cccc(NC(=O)CN(c2ccccc2)S(C)(=O)=O)c1,12*,HuH7 TTR inh=-4;TTR up confirm=1
Cc1cc(C(=O)NCCCn2ccnc2)cs1,0,
CCCC[C@H]1C2CC(OC(=O)Nc3ccc(C#N)cc3)C(C2)[C@H]2CCCCN21 (stereo not given in full),4,
COc1ccc(CCN=C(N)NS(=O)(=O)c2ccc(C)c(C)c2)cc1OC,1,
O=C(CSc1nnc2ccccn12)NCCc1ccc(Cl)cc1,1,
COc1cc(C(=O)OCC(=O)NCc2ccc(F)cc2)cc(NC(=O)c2cccs2)c1OC,-2,
CCOC(=O)[C@]12CCCC3=C1N(CCC3)C(=O)[C@@H](CC(=O)NCCCOC)C2,-1,
CCn1c(SCC(=O)Nc2cccc(OC)c2)nc2ccccc2c1=O,-2,
COc1cc2c(cc1OC)CN(C(=O)CN1CCN(S(=O)(=O)c3ccc(C)c(C)c3)CC1)CC2,-1,
COc1cc(-c2cc(C(=O)OCC(=O)NC3CC3)c3ccccc3n2)cc(OC)c1OC,-3,
Cc1cc(C)cc(NC(=O)OC2CC3CC2[C@H]2CCCCN2[C@H]3Cc2ccccc2)c1 (stereo not given in full),5,
COc1cc(NC(=O)c2ccc(OC)c([N+](=O)[O-])c2)ccc1NC(=O)c1ccco1,0,
CC(C)(C)c1ccc(C(=O)NCc2nnc(SCC(=O)NC3CCCCC3)o2)cc1,2,
O=C(Nn1c(-c2ccccc2)nc2ccccc2c1=O)c1ccco1,1,
Cc1ccc(CN2CC=CCS2(=O)=O)cc1,-1,
COc1ccccc1N1CCN(C(=O)NCc2cccc(C(F)(F)F)c2)CC1,-1,
CCCC1CC(=O)NC1(C(=O)OCC)C(=O)OCC (stereo not given),0,
COc1ccc(S(=O)(=O)N2CCOCC2)cc1C(=O)Nc1cccc(C(=O)NC2CC2)c1,13*,HuH7 TTR inh=-8;TTR up confirm=2
Cc1ccc(S(=O)(=O)N2C[C@H]3[C@H]4C(=O)N(c5ccccc5)C(=O)[C@H]4CC(=O)[C@H]3[C@@H]2c2cccc3ccccc23)cc1,-1,
COC(=O)C1CN(CCO)CCS(=O)(=O)N1Cc1cn(Cc2ccc(C)cc2)nn1 (stereo not given),0,
CC(C)(O)[C@H](O)COc1c2ccoc2cc2oc(=O)ccc12,6,
Cc1ccccc1Nc1nc(N)nc(CSc2nnc(C)n2C)n1,2,
O=S(=O)(NCc1cccs1)NCc1ccccc1F,4,

# Compound activity as filed in PubChem.
